# Measured values published in PubChem BioAssay (NCATS).
# Inconclusive results are not listed. Entries that show only a call come without a potency. Calls of active or inactive are those of the source. Unless noted, calls come from the whole dose curve; as a rule, active = well fitted curve in the direction sought with a large enough effect; inconclusive = small, poorly fitted or top-dose-only effect, or another doubt; inactive = no such curve, though single readings can be large; an effect the other way counts as inactive or inconclusive.
# Key:
# [1] = qHTS for Activators of Parkin Expression: LOPAC Validation Assay (FLuc Reporter) (AID 720573)
# Procedure, shortened: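 Readout is FLuc luminescence from neuronal reporter cells (Parkin promoter, FLuc plus NLuc) after 24 h compound exposure in dose response. Values normalized to neutral DMSO and positive-control compounds.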
# [2] = target: T1, Hexokinase-4 (Homo sapiens) + Glucokinase regulatory protein (Homo sapiens) (UniProt P35557+Q14397); assay: qHTS assay for inhibitors of recombinant human GCK-GKRP interaction: Diaphorase-coupled assay (AID 743205)
# T1 sequence (P35557 whole entry, looked up): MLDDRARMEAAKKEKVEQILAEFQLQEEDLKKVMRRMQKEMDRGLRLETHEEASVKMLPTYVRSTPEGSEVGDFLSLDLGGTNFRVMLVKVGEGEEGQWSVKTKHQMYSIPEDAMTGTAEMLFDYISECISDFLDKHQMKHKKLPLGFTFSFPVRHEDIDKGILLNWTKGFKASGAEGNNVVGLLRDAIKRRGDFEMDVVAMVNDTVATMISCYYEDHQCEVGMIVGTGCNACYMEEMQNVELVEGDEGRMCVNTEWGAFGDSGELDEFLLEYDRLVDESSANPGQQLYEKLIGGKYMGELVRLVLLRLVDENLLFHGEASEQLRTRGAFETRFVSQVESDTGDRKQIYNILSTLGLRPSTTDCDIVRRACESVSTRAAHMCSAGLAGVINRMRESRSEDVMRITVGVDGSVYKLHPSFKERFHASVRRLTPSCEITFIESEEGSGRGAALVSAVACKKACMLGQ
# T1 sequence (Q14397 whole entry, looked up): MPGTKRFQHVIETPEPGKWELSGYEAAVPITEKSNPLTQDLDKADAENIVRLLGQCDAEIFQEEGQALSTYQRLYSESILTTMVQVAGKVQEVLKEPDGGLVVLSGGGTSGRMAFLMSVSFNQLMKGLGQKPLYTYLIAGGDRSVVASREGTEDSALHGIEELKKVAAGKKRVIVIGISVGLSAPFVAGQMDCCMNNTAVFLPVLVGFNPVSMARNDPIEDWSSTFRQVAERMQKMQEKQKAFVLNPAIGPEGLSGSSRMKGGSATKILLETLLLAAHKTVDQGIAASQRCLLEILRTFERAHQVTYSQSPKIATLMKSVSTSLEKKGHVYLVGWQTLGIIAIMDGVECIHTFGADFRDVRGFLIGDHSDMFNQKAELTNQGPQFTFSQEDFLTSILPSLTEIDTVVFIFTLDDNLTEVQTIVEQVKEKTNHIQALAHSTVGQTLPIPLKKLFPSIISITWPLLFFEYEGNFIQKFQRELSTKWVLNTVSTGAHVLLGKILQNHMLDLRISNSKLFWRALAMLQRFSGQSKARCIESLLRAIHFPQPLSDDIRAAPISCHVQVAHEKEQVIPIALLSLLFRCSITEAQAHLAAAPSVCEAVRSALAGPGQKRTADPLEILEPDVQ
# Procedure, shortened: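 Signal derives from resorufin generated by diaphorase, linked to GCK turnover of glucose (5 mM) and ATP (0.4 mM). Enzyme complex was added after a 20-minute compound preincubation and monitored for 30 minutes.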
# [3] = target: T1, Hexokinase-4 (Homo sapiens) + Glucokinase regulatory protein (Homo sapiens); assay: qHTS assay for inhibitors of recombinant human GCK-GKRP interaction: ADP-Glo assay (AID 743206)
# Procedure, shortened: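 GST-GCK and FLAG-GKRP (15 nM each in the dispensed mix, with 2 uM S6P) react with 0.4 mM ATP and 5 mM glucose (final) in Hepes pH 7.6 for 60 min at room temperature. ADP is measured by ADP-Glo luminescence.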
# [4] = target: T1, Hexokinase-4 (Homo sapiens) + Glucokinase regulatory protein (Homo sapiens); assay: qHTS assay for inhibitors of recombinant human GCK-GKRP interaction: HTRF assay (AID 743207)
# Procedure, shortened: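 Titration screening format: recombinant GST-GCK and FLAG-GKRP at 5 nM, S6P at 2 uM, labelled anti-tag antibodies, 60 min at RT, dual-wavelength HTRF readout.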
# [5] = qHTS Assay for Identifying Gametocytocidal Compounds (AID 743244);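 note: actives lower the fluorescent signal which means gametocytes are killed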; conditions: P. falciparum 3D7 stage III-V gametocytes, alamarBlue, 72 h; max response: stronger effect = lower value
# Procedure, shortened: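 Using 20,000 stage III–V 3D7 gametocytes per well, compounds were incubated 72 h under 37 °C/5% CO2. Viability was then assessed by 24 h alamarBlue reduction, measured fluorometrically at 525/598 nm.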
# [6] = target: Atrial natriuretic peptide receptor 1 (Homo sapiens) (UniProt P16066); assay: Natriuretic polypeptide receptor (hNpr1) antagonism - Pilot screen (AID 1347049; calls by dose curve;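 note: agonist-evoked cGMP luminescence read 20 min after hNppA addition; series mostly up to about 58 µM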)
# Sequence of Atrial natriuretic peptide receptor 1 (Homo sapiens) (P16066 whole entry, looked up): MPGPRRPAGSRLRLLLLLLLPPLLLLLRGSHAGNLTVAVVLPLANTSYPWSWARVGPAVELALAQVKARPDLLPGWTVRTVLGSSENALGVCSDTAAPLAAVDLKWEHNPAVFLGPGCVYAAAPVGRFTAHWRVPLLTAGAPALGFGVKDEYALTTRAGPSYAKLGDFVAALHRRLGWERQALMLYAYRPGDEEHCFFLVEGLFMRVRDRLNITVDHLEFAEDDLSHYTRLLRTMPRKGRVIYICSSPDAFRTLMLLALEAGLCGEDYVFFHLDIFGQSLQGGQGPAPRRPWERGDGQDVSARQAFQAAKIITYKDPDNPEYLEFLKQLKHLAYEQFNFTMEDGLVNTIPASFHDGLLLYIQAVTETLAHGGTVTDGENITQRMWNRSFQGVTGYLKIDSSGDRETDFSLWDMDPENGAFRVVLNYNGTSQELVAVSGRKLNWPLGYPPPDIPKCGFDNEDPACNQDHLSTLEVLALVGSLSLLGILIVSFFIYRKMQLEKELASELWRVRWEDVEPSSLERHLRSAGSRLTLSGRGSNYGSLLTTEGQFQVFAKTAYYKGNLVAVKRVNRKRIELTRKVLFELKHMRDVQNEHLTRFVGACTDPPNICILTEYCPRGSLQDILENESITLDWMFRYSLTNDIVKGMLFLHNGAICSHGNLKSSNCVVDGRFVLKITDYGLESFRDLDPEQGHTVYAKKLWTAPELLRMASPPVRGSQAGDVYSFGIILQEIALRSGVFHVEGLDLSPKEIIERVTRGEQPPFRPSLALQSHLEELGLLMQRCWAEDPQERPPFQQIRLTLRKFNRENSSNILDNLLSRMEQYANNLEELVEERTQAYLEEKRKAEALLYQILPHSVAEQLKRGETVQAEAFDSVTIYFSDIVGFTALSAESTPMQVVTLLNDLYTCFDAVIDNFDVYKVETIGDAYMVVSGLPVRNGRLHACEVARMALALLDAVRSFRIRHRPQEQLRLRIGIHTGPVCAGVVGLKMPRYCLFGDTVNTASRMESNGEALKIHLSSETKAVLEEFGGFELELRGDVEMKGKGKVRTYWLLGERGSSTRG
# Procedure, shortened: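 HEK293 cells co-expressing hNpr1 and the GloSensor pGS-40F cGMP luciferase sensor were preloaded with 2% GloSensor reagent for 2 h. Compounds were added for 30 min at room temperature, then cells were stimulated with 0.1 nM hNppA for 20 min before luminescence readout.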
# [7] = target: Atrial natriuretic peptide receptor 2 (Homo sapiens) (UniProt P20594); assay: Natriuretic polypeptide receptor (hNpr2) antagonism - Pilot subtype selectivity assay (AID 1347050; calls by dose curve)
# Sequence of Atrial natriuretic peptide receptor 2 (Homo sapiens) (P20594 whole entry, looked up): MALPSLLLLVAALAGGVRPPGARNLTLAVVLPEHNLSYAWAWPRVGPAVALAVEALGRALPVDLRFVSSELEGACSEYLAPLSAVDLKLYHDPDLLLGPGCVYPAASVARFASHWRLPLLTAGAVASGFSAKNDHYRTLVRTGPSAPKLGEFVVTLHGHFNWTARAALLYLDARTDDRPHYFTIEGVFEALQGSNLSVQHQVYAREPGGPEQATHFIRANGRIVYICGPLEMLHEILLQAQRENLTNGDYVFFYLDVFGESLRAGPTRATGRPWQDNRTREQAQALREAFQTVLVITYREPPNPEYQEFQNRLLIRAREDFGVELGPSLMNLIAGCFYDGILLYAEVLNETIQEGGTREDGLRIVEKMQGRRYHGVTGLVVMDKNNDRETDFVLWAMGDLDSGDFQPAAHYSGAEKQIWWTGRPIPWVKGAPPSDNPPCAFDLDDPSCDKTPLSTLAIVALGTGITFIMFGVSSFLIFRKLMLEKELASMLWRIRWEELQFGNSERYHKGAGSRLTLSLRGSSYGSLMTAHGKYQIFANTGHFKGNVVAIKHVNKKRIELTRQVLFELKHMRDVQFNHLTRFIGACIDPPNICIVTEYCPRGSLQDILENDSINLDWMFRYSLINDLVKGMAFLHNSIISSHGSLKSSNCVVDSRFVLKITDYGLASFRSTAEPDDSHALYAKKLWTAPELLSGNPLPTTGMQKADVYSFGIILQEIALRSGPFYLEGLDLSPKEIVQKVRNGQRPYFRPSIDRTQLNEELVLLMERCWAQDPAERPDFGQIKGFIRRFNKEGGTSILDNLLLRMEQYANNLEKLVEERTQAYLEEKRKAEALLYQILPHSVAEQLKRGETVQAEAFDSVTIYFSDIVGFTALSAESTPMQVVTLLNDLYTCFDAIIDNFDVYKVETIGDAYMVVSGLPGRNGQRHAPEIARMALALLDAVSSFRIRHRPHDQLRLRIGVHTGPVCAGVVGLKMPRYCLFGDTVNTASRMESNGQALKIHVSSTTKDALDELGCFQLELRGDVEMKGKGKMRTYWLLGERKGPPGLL
# Procedure, shortened: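 cGMP-sensor HEK293/hNpr2 cells; 2% GloSensor reagent 2 h RT; compounds 30 min; baseline luminescence read; 1 nM hNppC agonist 20 min RT; final luminescence read by CCD camera. Antagonism = reduced post-agonist signal.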
# [8] = NS1 protein of Zika virus - qHTS assay to identify small molecule inhibitors in human HEK 293 cells (AID 1347053); note: series mostly up to about 46 µM; nearly all actives have a fitted effect of over 55% in size
# Procedure, shortened: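 Following 20 h seeding, HEK 293 cells took compound, then 1 h later ZIKV MR766 (MOI = 0.5). Incubation ran 24 h at 37 C before TR-FRET detection of NS1; a drop in signal indicates inhibition.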
# [9] = target: T2, Tyrosine-protein phosphatase non-receptor type substrate 1 (Homo sapiens) + Leukocyte surface antigen CD47 (Homo sapiens) (UniProt P78324+Q08722); assay: CD47-SIRPalpha protein protein interaction - LANCE assay qHTS validation (AID 1347057; active = well fitted curve in the direction sought with a large enough effect in the signal ratio, with a control signal flat, not every such curve was filed as active; the % refers to the signal ratio; note: series mostly up to about 38 µM)
# T2 sequence (P78324 whole entry, looked up): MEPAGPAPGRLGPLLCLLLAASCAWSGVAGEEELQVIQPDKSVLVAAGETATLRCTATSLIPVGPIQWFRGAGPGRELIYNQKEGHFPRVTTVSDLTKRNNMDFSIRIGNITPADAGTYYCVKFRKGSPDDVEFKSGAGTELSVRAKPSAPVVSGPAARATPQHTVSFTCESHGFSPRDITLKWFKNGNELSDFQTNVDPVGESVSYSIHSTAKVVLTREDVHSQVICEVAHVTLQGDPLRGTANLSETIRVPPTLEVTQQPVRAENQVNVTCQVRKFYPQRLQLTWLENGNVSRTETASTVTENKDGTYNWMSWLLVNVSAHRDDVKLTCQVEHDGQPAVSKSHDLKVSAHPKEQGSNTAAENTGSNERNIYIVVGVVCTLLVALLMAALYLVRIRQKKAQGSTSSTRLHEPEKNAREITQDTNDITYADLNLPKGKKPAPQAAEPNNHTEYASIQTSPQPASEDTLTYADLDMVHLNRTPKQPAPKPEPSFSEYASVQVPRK
# T2 sequence (Q08722 whole entry, looked up): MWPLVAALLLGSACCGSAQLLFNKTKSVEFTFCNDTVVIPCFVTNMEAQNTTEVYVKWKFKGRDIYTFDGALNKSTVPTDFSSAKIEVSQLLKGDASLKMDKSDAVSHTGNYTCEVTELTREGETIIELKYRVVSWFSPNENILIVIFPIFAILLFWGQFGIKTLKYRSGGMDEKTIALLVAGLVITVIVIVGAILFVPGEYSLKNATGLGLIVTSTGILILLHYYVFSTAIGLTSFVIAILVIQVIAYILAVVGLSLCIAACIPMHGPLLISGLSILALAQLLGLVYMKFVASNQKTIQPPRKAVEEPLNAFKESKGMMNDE
# Procedure, shortened: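 First, His-tagged CD47 and Eu-labelled anti-His antibody met the compound for 30 min; next, site-specifically biotinylated SIRPalpha was added for 30 min; finally streptavidin-APC was added before reading the TR-FRET ratio.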
# [10] = target: T2, Tyrosine-protein phosphatase non-receptor type substrate 1 (Homo sapiens) + Leukocyte surface antigen CD47 (Homo sapiens); assay: CD47-SIRPalpha protein protein interaction - Alpha assay qHTS validation (AID 1347059);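 note: bead proximity luminescence from CD47 binding SIRPalpha after compound preincubation with SIRPalpha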
# Procedure, shortened: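 Soluble extracellular domains: Avi-tag biotinylated SIRPalpha (25 nM) preincubated 30 min RT with compound, then 6His-CD47 (12.5 nM) 30 min; Ni-NTA acceptor and streptavidin donor beads (10 ug/mL) 30 min, AlphaScreen read. PBS pH 7.4, 0.05% IGEPAL.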
# [11] = test system: Zika virus NS2B-NS3 protease (unlinked); assay: Optimization of GU AMC qHTS for Zika virus inhibitors: Unlinked NS2B-NS3 protease assay (AID 1347151); note: potency is the fitted concentration of half-maximal effect; nearly all actives have a fitted effect of over 80% in size
# Procedure, shortened: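 In this qHTS, compounds acted on 25 nM unlinked Zika NS2B–NS3 in pH 8.0 Tris/Tween buffer. Cleavage of an AMC peptide ran 15 min at room temperature, to about 20% conversion.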
# [12] = target: Lysine-specific demethylase 5B (Homo sapiens) (UniProt Q9UGL1); assay: Optimization screen for KDM5B Histone Demethylases FDH coupled qHTS against the LOPAC library (AID 1347166)
# Procedure, shortened: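 KDM5BDeltaAP (200nM final) preincubated 10 min with compound, then 12.5uM H3K4Me3, 25uM a-ketoglutarate, ascorbate, Fe(II), NAD+ and FDH added; 50mM HEPES pH 7.5, 0.01% Tween-20. NADH fluorescence (340/450 nm) change over 30 min, room temperature.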
# [13] = qHTS to identify inhibitors of the type 1 interferon - major histocompatibility complex class I in skeletal muscle: primary screen against the NCATS LOPAC collection (AID 1347405);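 note: lytic HiBiT luminescence reporting HLA-B protein level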
# Procedure, shortened: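 Immortalized human C25cl48 myoblasts with HiBiT knocked into endogenous HLA-B*08:01 were stimulated with 4.0 ng/ml IFN-beta and given compounds in a 7-point, 1:4.3 titration from 46 uM final; after 24 hrs, lytic HiBiT luminescence was read.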
# [14] = qHTS for inhibitors of adenylyl cyclases using a fission yeast platform: a pilot screen against the NCATS LOPAC library (AID 1347410)
# Procedure, shortened: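 Inhibition of GNAS-stimulated AC9 activity in S. pombe was inferred from derepression of a PKA-repressed fbp1-GFP reporter, measured as cytometric fluorescence after 18 h at 30C with compounds at up to 57 µM.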
# [15] = Validation qHTS assay for inhibitors of Activation Induced Cytidine Deaminase (AID): UDG Counterscreen signal (AID 1347427)
# Procedure, shortened: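 Counterscreen read of UDG activity (2 U/mL, 4/3x) in the FRET deamination format with AID (1 uM, 4/3x), DJC20/DJC23 substrates (250 nM, 4x), 4 h at room temperature. NaOH stop, fluorescence at 560 ex/665 em.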
# [16] = target: Single-stranded DNA cytosine deaminase (Homo sapiens) (UniProt Q9GZX7); assay: Validation qHTS assay for inhibitors of Activation Induced Cytidine Deaminase (AID): AID signal (AID 1347429)
# Sequence of Single-stranded DNA cytosine deaminase (Homo sapiens) (Q9GZX7 whole entry, looked up): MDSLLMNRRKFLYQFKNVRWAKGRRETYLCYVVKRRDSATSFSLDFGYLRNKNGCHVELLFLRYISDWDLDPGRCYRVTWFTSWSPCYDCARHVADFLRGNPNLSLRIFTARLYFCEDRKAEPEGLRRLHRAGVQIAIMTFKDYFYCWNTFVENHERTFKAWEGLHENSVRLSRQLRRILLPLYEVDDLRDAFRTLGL
# Procedure, shortened: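 AID and UDG were combined and compounds added at final up to 114 uM, then DJC20/DJC23 FRET substrate was added for 4 hr at room temperature. NaOH was then added for 30 min before fluorescence was read at 540/590 nm.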
# [17] = Primary qHTS for small molecule stabilizers of the endoplasmic reticulum resident proteome: Secreted ER Calcium Modulated Protein (SERCaMP) assay (AID 1508630)
# Procedure, shortened: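 GLuc-SERCaMP-expressing SH-SY5Y cells, pretreated 16 h with compound, are challenged with thapsigargin to empty ER calcium stores; after 4 h, coelenterazine is added directly to the medium and luminescence is imaged.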
# [18] = target: Papain (Carica papaya) (UniProt P00784); assay: Primary qHTS assay for inhibitors of the protease papain (AID 1645873);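 note: papain turnover of Z-FR-AMC read as the AMC fluorescence gain over 10 min; series mostly up to about 50 µM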
# Sequence of Papain (Carica papaya) (P00784 whole entry, looked up, the tested form may be a part): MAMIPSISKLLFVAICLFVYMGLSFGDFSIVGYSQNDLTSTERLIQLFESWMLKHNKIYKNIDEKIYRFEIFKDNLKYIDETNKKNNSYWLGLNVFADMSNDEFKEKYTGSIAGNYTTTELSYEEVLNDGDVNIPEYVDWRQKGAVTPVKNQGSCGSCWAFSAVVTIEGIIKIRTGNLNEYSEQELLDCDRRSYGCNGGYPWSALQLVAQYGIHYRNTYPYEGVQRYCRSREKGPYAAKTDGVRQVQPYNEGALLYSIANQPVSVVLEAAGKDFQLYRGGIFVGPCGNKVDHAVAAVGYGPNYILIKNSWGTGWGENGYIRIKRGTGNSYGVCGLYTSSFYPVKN
# [19] = Primary qHTS for inhibitors of nuclear receptor binding SET domain protein 2 (NSD2) in an isogenic RCH-ACV NSD2 p.E1099K mutant (9B) (AID 1645876); note: nearly all actives have a fitted effect of over 70% in size
# [20] = target: Metallo-beta-lactamase type 2 (Klebsiella pneumoniae) (UniProt C7C422); assay: qHTS to identify inhibitors of the New Delhi Metallo-beta-lactamase (NDM): assay validation screen against the NCATS LOPAC Collection (AID 1794843);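 note: nitrocefin turnover by NDM-1 measured as 485 nm absorbance at plateau; series mostly up to about 38 µM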
# Procedure, shortened: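 Enzyme 2 nM final, 50 mM HEPES pH 7.0, 1 uM ZnSO4, 0.01% Tween20; cpds in DMSO, preincub w/ enzyme; + nitrocefin (50 uM stock); A485 at plateau; no-enzyme column as blank.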
# [21] = target: Glutathione peroxidase 1 (Homo sapiens) (UniProt P07203); assay: Primary qHTS Assay for Inhibitors of Recombinant Selenoprotein Glutathione Peroxidase 1 (GPX1) (AID 1845191); note: nearly all actives have a fitted effect of over 65% in size
# Sequence of Glutathione peroxidase 1 (Homo sapiens) (P07203 whole entry, looked up): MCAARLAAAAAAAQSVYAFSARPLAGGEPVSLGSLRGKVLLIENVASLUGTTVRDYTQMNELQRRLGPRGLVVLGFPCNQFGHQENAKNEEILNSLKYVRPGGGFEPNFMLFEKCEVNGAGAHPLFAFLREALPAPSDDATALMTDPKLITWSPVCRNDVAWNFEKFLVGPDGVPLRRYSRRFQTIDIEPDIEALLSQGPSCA
# Procedure, shortened: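 Recombinant GPX1 (10 nM final) was preincubated with compound for 30 min at room temperature, then reacted with 1 mM GSH, 0.5 mM CHP, 0.5 mM NADPH and 100 nM glutathione reductase; NADPH fluorescence (340/450 nm) was read at 0 and 15 min.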
# [22] = target: Phospholipid hydroperoxide glutathione peroxidase GPX4 (Homo sapiens) (UniProt P36969); assay: Primary qHTS Assay for Inhibitors of Recombinant Selenoprotein Glutathione Peroxidase 4 (GPX4) (AID 1845192); conditions: outcome: dose series up to 50 µM unless noted; note: series mostly up to about 50 µM; nearly all actives have a fitted effect of over 65% in size
# Sequence of Phospholipid hydroperoxide glutathione peroxidase GPX4 (Homo sapiens) (P36969 whole entry, looked up): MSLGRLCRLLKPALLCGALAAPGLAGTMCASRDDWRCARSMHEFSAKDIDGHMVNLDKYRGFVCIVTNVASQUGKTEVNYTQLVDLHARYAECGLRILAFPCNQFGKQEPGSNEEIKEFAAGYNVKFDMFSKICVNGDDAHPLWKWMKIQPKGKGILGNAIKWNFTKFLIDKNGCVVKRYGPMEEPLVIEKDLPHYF
# Procedure, shortened: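 GR-coupled readout: 100 nM GR, 1 mM GSH, 0.5 mM NADPH; NADPH fluorescence (ex 340/em 450 nm) read at t=0 and after 15 min RT. GPX4 200 nM, preincubated 30 min with compound; substrate 0.5 mM CHP.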
# [23] = qHTS drug screen for cell cycle checkpoint inhibitors in PARPi-resistant BRCA-mutant ovarian cancer cell lines. (AID 1963452; calls by dose curve); conditions: PEO1/OlaR viability, CellTiter-Glo luminescence, 96 h, stronger effect = lower value
# Procedure, shortened: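 PEO1, PEO4 and PEO1/OlaR ovarian cancer cells, 600 per well, exposed 96 h at 37C to a dilution series. Viability read by CellTiter-Glo luminescence, normalized to DMSO and empty wells; activity summarized as Z-AUC.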
smiles,measurement,setting,value
CCc1ccc(/C=C2/SC(=S)NC2=O)cc1,Potency,[1],inactive
same,outcome,[2],inactive
same,outcome,[3],inactive
same,outcome,[4],inactive
same,max response,[5],30.7% (inactive)
same,Potency,[6],inactive
same,Potency,[7],inactive
same,outcome,[8],inactive
same,outcome,[9],inactive
same,Potency,[10],inactive
same,Potency,[11],23.8 µM (active)
same,outcome,[12],inactive
same,Potency,[13],inactive
same,outcome,[14],inactive
same,outcome,[15],inactive
same,Potency,[16],inactive
same,Potency,[17],inactive
same,Potency,[18],inactive
same,Potency,[19],inactive
same,Potency,[20],inactive
same,Potency,[21],inactive
same,Potency,[22],inactive
same,Z-AUC,[23],0.0868 (inactive)
same,Z-AUC,[23]; measured here: PEO1 parental Z-AUC,0.677
same,Z-AUC,[23]; measured here: PEO4 Z-AUC,0.763
